Screening data from PubChem BioAssay.
ALR H2O2 inh = blocks human ALR sulfhydryl oxidase activity. 290,000 compounds, 3.8% hits. inhibition, % (test concentration not listed). AID 485317. purified ALR, DTT oxidation, H2O2 HRP-luminol luminescence. P55789;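 active = mean replicate inhibition above about 79%, with every replicate also reaching it, limit read from the data; inconclusive = only one of the two criteria met; inactive = mean below limit and not every replicate reaching it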
Target sequence (P55789 whole entry, looked up): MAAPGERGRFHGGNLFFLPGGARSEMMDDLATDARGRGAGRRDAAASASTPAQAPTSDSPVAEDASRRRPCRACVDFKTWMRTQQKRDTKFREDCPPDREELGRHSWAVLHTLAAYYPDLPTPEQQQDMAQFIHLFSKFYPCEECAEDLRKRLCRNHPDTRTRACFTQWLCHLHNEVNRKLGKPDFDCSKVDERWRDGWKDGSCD
Exocytosis inh = lytic granule exocytosis inhibition. 360,000 compounds, 0.66% hits. TALL-104 LAMP-1 surface exposure, flow cytometry; cells stimulated with thapsigargin and PMA. inhibition, % at 10 µM;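 active = inhibition above about 55%, limit read from the data; inconclusive = no clear call, values can overlap the other calls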
PfM18AAP inh = blocks P. falciparum M18 aspartyl aminopeptidase; inhibition, % at 7.35 µM; 290,000 compounds, 1.2% hits; recombinant PfM18AAP, H-Glu-NHMec fluorogenic cleavage;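 active = inhibition above the campaign mean inhibition over all tested compounds plus 3 SD, cut at about 28% in these data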
GASC-1 inh = inhibitors of human GASC-1 (JMJD2C) demethylase | Q9H3R0 | 330,000 compounds, 0.069% hits | inhibition, % at 2.35 µM | GST-JMJD2C(1-420) H3K9me3 demethylation, DELFIA europium;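 active = more than half of a compound's replicate wells show inhibition beyond 50%, single wells judged on their own value; inconclusive = some, but no more than half, of replicates pass 50% inhibition; inactive = no replicate passes 50% inhibition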;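 also: signal counts dimethyl H3K9 product captured on neutravidin plate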
Target sequence (Q9H3R0 1-420 limits assumed): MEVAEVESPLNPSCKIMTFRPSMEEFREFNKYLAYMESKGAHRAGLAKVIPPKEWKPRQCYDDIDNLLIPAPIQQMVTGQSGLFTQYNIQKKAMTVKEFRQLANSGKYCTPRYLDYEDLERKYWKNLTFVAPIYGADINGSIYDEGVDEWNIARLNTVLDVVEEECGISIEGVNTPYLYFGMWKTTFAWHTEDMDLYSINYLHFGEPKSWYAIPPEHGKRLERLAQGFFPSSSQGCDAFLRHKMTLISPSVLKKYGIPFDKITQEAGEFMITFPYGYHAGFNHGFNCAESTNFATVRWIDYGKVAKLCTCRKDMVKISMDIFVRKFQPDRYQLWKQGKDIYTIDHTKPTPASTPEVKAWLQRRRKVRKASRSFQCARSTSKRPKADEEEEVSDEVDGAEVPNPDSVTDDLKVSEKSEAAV
SMARCA2 act = increases SMARCA2 function in MMTV reporter cells. MG213 cells, MMTV-luciferase reporter, dexamethasone, overnight. activation, % at 9.1 µM. 370,000 compounds, 1% hits. AID 652017; in the data active = activation above about 7.8%
MIN6 prolif = induces beta-cell replication in MIN6 cells. 330,000 compounds, 0.29% hits. proliferation, % at 10 µM. MIN6 cells proliferation, ATPlite luminescence, 48 h; cells starved in 0.2% serum; 100% = growth in 10% serum. AID 2380;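 active = compounds whose signal lies at least 3.5 SD above the mean of all wells on their plate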
Exocytosis CP01 = blocks lytic granule exocytosis; shares compounds with Exocytosis inh; inhibition, % at 10 µM; 1,500 compounds, 11% hits; TALL-104 cells, LAMP-1 externalization, flow cytometry; stimulated with PMA plus thapsigargin; AID 651954; in the data active = inhibition above about 60%
Large screens that a line does not name were inactive (follow-up assays come after a bar, where shown). Sampled rows, rich in hits. Any-hit rate of the full collection: about 5.4%.

CC1CCN(c2nc(-c3ccccc3O)nc3ccccc23)CC1	Exocytosis inh 59 | Exocytosis CP01 inactive
CC[n+]1c(C)sc2c(C)cc(C)cc21	none
COc1ccc2c(c1)[C@@]1(OCCC=C[C@H]1C)C(=O)N2C/C=C(\C)CCC=C(C)C	none (no result: ALR H2O2 inh, Exocytosis inh, PfM18AAP inh, GASC-1 inh, MIN6 prolif)
COc1ccc(NS(=O)(=O)c2ccc(Oc3cccc(C(=O)O)c3)cc2)cc1	none
CN(Cc1ccccc1)C(=O)OCc1cn(Cc2cccc(Cl)c2)nn1	none (no result: ALR H2O2 inh, Exocytosis inh, PfM18AAP inh, GASC-1 inh, MIN6 prolif)
CCc1nnc(N/N=C/c2ccc(O)c(OC)c2)n1N	none (no result: ALR H2O2 inh)
COc1cccc(CN2CCC(C(=O)Nc3ccc(-c4cccc(C)c4)cc3)CC2)c1O	Exocytosis inh 74 | Exocytosis CP01 inactive
CC(=O)Nc1ccc(C(=O)N/N=C/c2cc(Br)cc(Br)c2O)cc1	none
O=C(NC1CCCCCC1)C1CCN(S(=O)(=O)c2cccc3cccnc23)CC1	none
O=C(Cc1c[nH]c2ccccc12)Nc1ccc(Nc2cccnc2)c(-c2ccc(F)c(F)c2)c1	none (no result: ALR H2O2 inh, Exocytosis inh, PfM18AAP inh, GASC-1 inh, MIN6 prolif)
C[C@@H]1CN([C@@H](C)CO)C(=O)c2cc(Br)cnc2O[C@@H]1CN(C)Cc1ccccn1	none (no result: ALR H2O2 inh, Exocytosis inh, PfM18AAP inh, GASC-1 inh, MIN6 prolif)
COc1cccc(CNC(=O)[C@H]2CCCN2)c1	none (no result: ALR H2O2 inh, Exocytosis inh, PfM18AAP inh, GASC-1 inh, MIN6 prolif)
CC(=O)NC(c1ccccc1)c1nc(-c2ccc3ccccc3c2)cs1 (stereo unspecified)	none (no result: ALR H2O2 inh, PfM18AAP inh, GASC-1 inh, MIN6 prolif)
Cc1cc(C)c2nc(C)cc(N/N=C/c3ccc(O)cc3)c2c1	ALR H2O2 inh 99, Exocytosis inh 87 | Exocytosis CP01 101
COc1ccc(NC(=O)c2cc(=O)[nH]c3ccccc23)cc1	none
CCOC(=O)c1c(C)[nH]c(N=Nc2ccc(C)cc2)c1C	none
COc1ccc(NC(=O)Nc2c(O)ccc3ccccc23)cc1	Exocytosis inh 87 (no result: PfM18AAP inh) | Exocytosis CP01 inactive
Cc1ccc(Cc2c(-c3ccco3)nc3c4ccccc4ccn23)cc1	Exocytosis inh 58 (no result: ALR H2O2 inh, PfM18AAP inh, GASC-1 inh, MIN6 prolif) | Exocytosis CP01 inactive
CC(C)(C)[C@@H]1COC(=O)[C@@H](Cc2ccc(F)cc2)C/C=C\C[C@H](CC(=O)N(CCO)Cc2ccccc2)C(=O)N1	Exocytosis inh 57 (no result: PfM18AAP inh) | Exocytosis CP01 inactive
CCc1cccc2c(C(C)c3ccccc3O)c[nH]c12 (stereo unspecified)	none (no result: ALR H2O2 inh, Exocytosis inh, PfM18AAP inh, GASC-1 inh, MIN6 prolif)
COc1ccc2c(c1)CCCN2C(=O)C1CCCN(S(=O)(=O)c2cccc3ccccc23)C1 (stereo unspecified)	none (no result: ALR H2O2 inh, Exocytosis inh, PfM18AAP inh, GASC-1 inh, MIN6 prolif)
COc1ccc(CC(=O)Nc2nc(-c3ccc(OC)c(OC)c3)cs2)cc1OC	none
Cc1cccc2c1-c1sc(C(=O)NCCCN3CCCC(C)C3)cc1CO2 (stereo unspecified)	Exocytosis inh 85 | Exocytosis CP01 inactive
COc1ccc(CC(=O)NCC2CCCN(Cc3ccc(F)c(OC)c3)C2)cc1 (stereo unspecified)	Exocytosis inh 59 (no result: ALR H2O2 inh) | Exocytosis CP01 inactive
CCCCOCCCNC(=O)C[C@@H]1C(=O)N(Cc2ccc(OC)cc2)C2=CCN(C(=O)OC(C)(C)C)C[C@]21C(=O)OCC	none (no result: ALR H2O2 inh, Exocytosis inh, PfM18AAP inh, GASC-1 inh, MIN6 prolif)
COc1ccc(S[C@]2(C(=O)N(C)C)CC(=O)N(C(=O)CCc3ccccc3)[C@@H]2c2ccc(OC)cc2)cc1	none (no result: ALR H2O2 inh, Exocytosis inh, PfM18AAP inh, GASC-1 inh, MIN6 prolif)
COC(=O)C1=C(C)N(Cc2ccc(Br)cc2)C(=S)NC1c1cccc(Br)c1 (stereo unspecified)	none (no result: ALR H2O2 inh, Exocytosis inh, PfM18AAP inh, GASC-1 inh, MIN6 prolif)
c1ccc(C2=NOC(c3nnc(-c4ccccc4)o3)C2)cc1 (stereo unspecified)	Exocytosis inh 91 (no result: ALR H2O2 inh, PfM18AAP inh) | Exocytosis CP01 inactive
c1ccc(CC2CCN(c3ncnc4sccc34)CC2)cc1	Exocytosis inh 63 (no result: ALR H2O2 inh, MIN6 prolif) | Exocytosis CP01 inactive
CCOC(=O)CC[C@@]1(C(=O)OCC)C[C@@H](CC(=O)NCCc2ccccc2OC)C(=O)N2CCCC=C21	none (no result: ALR H2O2 inh, Exocytosis inh, PfM18AAP inh, GASC-1 inh, MIN6 prolif)
CC1=C(C)CS(=O)N(S(=O)(=O)c2ccc(Cl)cc2)C1 (stereo unspecified)	ALR H2O2 inh 99, Exocytosis inh 64 | Exocytosis CP01 94
O=C(NCc1ccccc1)Nc1ccccc1C(=O)N1CCCC1	none (no result: ALR H2O2 inh, Exocytosis inh, PfM18AAP inh, GASC-1 inh, MIN6 prolif)
c1ccc(-c2ccccc2-c2nc(-c3cccnc3)no2)cc1	Exocytosis inh 93 | Exocytosis CP01 inactive
COc1ccccc1Nc1nc(NCc2ccco2)c2ccccc2n1	Exocytosis inh 99 | Exocytosis CP01 inactive
Cc1cc2oc(=O)cc(CN(C)Cc3ccccc3Cl)c2cc1C	Exocytosis inh 96 | Exocytosis CP01 inactive
COCCN(Cc1ccc(C)cc1)C(=O)[C@@H](Cc1ccccc1)NC(=O)[C@H]1O[C@@H](n2ccc(=O)[nH]c2=O)[C@H](O)[C@@H]1O	none (no result: ALR H2O2 inh, Exocytosis inh, PfM18AAP inh, GASC-1 inh, MIN6 prolif)
CCc1nc2ccc(C(=O)Nc3cc(-c4ccccc4)ccc3OC)cn2c1N(CC)CCN(C)C	Exocytosis inh 60 (no result: ALR H2O2 inh, PfM18AAP inh, GASC-1 inh, MIN6 prolif) | Exocytosis CP01 inactive
CCOc1ccccc1N(CC(=O)NC1CCCCC1)S(=O)(=O)c1ccc(C)cc1	Exocytosis inh 93 | Exocytosis CP01 inactive
CCOC(=O)c1c(CSc2ccccc2)n(C)c2cc(Br)c(O)c(CN(C)C)c12	ALR H2O2 inh 84, Exocytosis inh 73 | Exocytosis CP01 107
CN1CCN(C(=O)OCCOCCOC(=O)N2CCN(C)CC2)CC1	Exocytosis inh 60 (no result: ALR H2O2 inh, PfM18AAP inh, GASC-1 inh, MIN6 prolif) | Exocytosis CP01 inactive
Cc1cc2nc(-c3ccco3)c(Cc3cccc(Cl)c3)n2c(C)c1Br	Exocytosis inh 73 (no result: ALR H2O2 inh, PfM18AAP inh, GASC-1 inh, MIN6 prolif) | Exocytosis CP01 inactive
COC(=O)C1CN(CCc2ccccc2)CCS(=O)(=O)N1Cc1ccc(Cl)cc1 (stereo unspecified)	none (no result: ALR H2O2 inh, Exocytosis inh, PfM18AAP inh, GASC-1 inh, MIN6 prolif)
O=C(CCNC(=O)N1CC(=O)Nc2ccccc21)Nc1ccc(Cl)cc1	none
CC(Nc1nc(N2CCNCC2)nc2ccccc12)c1ccccc1 (stereo unspecified)	Exocytosis inh 87 | Exocytosis CP01 79
CC(C)(C)[C@@H]1CCC(=O)N(CC[C@H](Sc2ccc(Br)cc2)c2ccccc2)CC1	Exocytosis inh 65 (no result: PfM18AAP inh) | Exocytosis CP01 inactive
CC1=Nc2ccccc2/C1=C\c1nc(-c2ccc(F)cc2)oc1O	Exocytosis inh 76 | Exocytosis CP01 inactive
COc1ccc(-c2noc(CSc3nnc(Cc4ccccc4)n3-c3ccc(Cl)cc3)n2)cc1	none
COCCn1c(SCC(=O)N2CCN(c3ccccc3)CC2)nc2c(c1=O)SC(C)C2 (stereo unspecified)	none (no result: PfM18AAP inh)
